# Structures can show the parent of a compound that is named as a salt.
# Columns and labels:
# [1] = system: U-2932; assay: growth inhibition by drug alone (1 - RLU/untreated control) (fraction); higher = stronger inhibition; conditions: 177Lu-lilotomab satetraxetan 0 ug/ml
# Summary of the method: (§1)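 Plates pre-printed with the Selleck Cambridge Cancer Compound library at 10/100 nM (RIVA) or 10/1,000 nM (U-2932) received 3,000 cells/well. These cells had been washed after 18 h untreated or with a radiolabelled anti-CD37 antibody conjugate (~600 MBq/mg; 0.5 µg/ml RIVA, 1 µg/ml U-2932). Growth inhibition was obtained from RealTime-Glo luminescence in relation to untreated no-drug wells. Each daily read from day 3, taken after 1 h at 37°C, was converted as 1 − RLU/mean of 48 such wells per plate.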
# [2] = system: RIVA; assay: as above; conditions: 177Lu-lilotomab satetraxetan 0 ug/ml
# Summary of the method: as §1
# [3] = system: U-2932; assay: growth inhibition by drug plus 177Lu-lilotomab satetraxetan (1 - RLU/untreated control) (fraction); higher = stronger inhibition; conditions: 177Lu-lilotomab satetraxetan 1 ug/ml
# Summary of the method: as §1
# [4] = system: RIVA; assay: as above; conditions: 177Lu-lilotomab satetraxetan 0.5 ug/ml
# Summary of the method: as §1
Compound,"growth inhibition by drug alone ([1]; 10 nM, time (day): 3)","growth inhibition by drug alone ([1]; 10 nM, time (day): 4)","growth inhibition by drug alone ([1]; 10 nM, time (day): 5)","growth inhibition by drug alone ([1]; 10 nM, time (day): 6)","growth inhibition by drug alone ([1]; 1000 nM, time (day): 3)","growth inhibition by drug alone ([1]; 1000 nM, time (day): 4)","growth inhibition by drug alone ([1]; 1000 nM, time (day): 5)","growth inhibition by drug alone ([1]; 1000 nM, time (day): 6)","growth inhibition by drug alone ([2]; 10 nM, time (day): 3)","growth inhibition by drug alone ([2]; 10 nM, time (day): 4)","growth inhibition by drug alone ([2]; 10 nM, time (day): 5)","growth inhibition by drug alone ([2]; 10 nM, time (day): 6)","growth inhibition by drug alone ([2]; 100 nM, time (day): 3)","growth inhibition by drug alone ([2]; 100 nM, time (day): 4)","growth inhibition by drug alone ([2]; 100 nM, time (day): 5)","growth inhibition by drug alone ([2]; 100 nM, time (day): 6)","growth inhibition by drug plus 177Lu-lilotomab satetraxetan ([3]; 10 nM, time (day): 3)","growth inhibition by drug plus 177Lu-lilotomab satetraxetan ([3]; 10 nM, time (day): 4)","growth inhibition by drug plus 177Lu-lilotomab satetraxetan ([3]; 10 nM, time (day): 5)","growth inhibition by drug plus 177Lu-lilotomab satetraxetan ([3]; 10 nM, time (day): 6)","growth inhibition by drug plus 177Lu-lilotomab satetraxetan ([3]; 1000 nM, time (day): 3)","growth inhibition by drug plus 177Lu-lilotomab satetraxetan ([3]; 1000 nM, time (day): 4)","growth inhibition by drug plus 177Lu-lilotomab satetraxetan ([3]; 1000 nM, time (day): 5)","growth inhibition by drug plus 177Lu-lilotomab satetraxetan ([3]; 1000 nM, time (day): 6)","growth inhibition by drug plus 177Lu-lilotomab satetraxetan ([4]; 10 nM, time (day): 3)","growth inhibition by drug plus 177Lu-lilotomab satetraxetan ([4]; 10 nM, time (day): 4)","growth inhibition by drug plus 177Lu-lilotomab satetraxetan ([4]; 10 nM, time (day): 5)","growth inhibition by drug plus 177Lu-lilotomab satetraxetan ([4]; 10 nM, time (day): 6)","growth inhibition by drug plus 177Lu-lilotomab satetraxetan ([4]; 100 nM, time (day): 3)","growth inhibition by drug plus 177Lu-lilotomab satetraxetan ([4]; 100 nM, time (day): 4)","growth inhibition by drug plus 177Lu-lilotomab satetraxetan ([4]; 100 nM, time (day): 5)","growth inhibition by drug plus 177Lu-lilotomab satetraxetan ([4]; 100 nM, time (day): 6)"
O=C(/C=C/C#Cc1cccc(NS(=O)(=O)c2ccccc2)c1)NO [Oxamflatin],0.0723,0.054,0.00482,-0.0197,0.851,0.808,0.766,0.702,0.0849,0.0278,0.0468,0.0353,0.675,0.482,0.435,0.389,-0.0134,0.0236,0.0539,0.158,0.941,0.947,0.958,0.96,0.518,0.564,0.59,0.607,0.726,0.683,0.691,0.686
CCc1cc(Nc2nccc(-c3c(-c4ccc(OC)c(C(=O)Nc5c(F)cccc5F)c4)nc4ccccn34)n2)c(OC)cc1N1CCC(N2CCN(S(C)(=O)=O)CC2)CC1,0.0467,-0.0848,-0.0609,-0.106,-0.14,-0.0216,-0.0601,-0.147,0.0601,-0.0266,-0.11,-0.339,0.205,0.0778,0.0473,-0.0711,-0.00397,0.0169,0.0318,0.0887,-0.153,0.0173,0.00224,-0.0976,0.374,0.514,0.532,0.545,0.381,0.455,0.481,0.461
CCN(CC)CCOc1ccc(Nc2ncc3cc(-c4c(Cl)cccc4Cl)c(=O)n(C)c3n2)cc1,0.107,0.071,0.00536,-0.00834,0.719,0.785,0.78,0.774,-0.00347,0.00881,-0.0667,-0.267,0.458,0.461,0.386,0.22,0.0115,0.0427,0.0614,0.118,0.958,0.972,0.981,0.984,0.458,0.527,0.536,0.546,0.495,0.473,0.405,0.287
COc1cc2ncnc(Nc3ccc(Oc4ccccc4)cc3)c2cc1OC,0.0897,0.0909,0.0445,-0.0326,0.038,0.0615,0.0344,0.0553,0.00348,0.0579,-0.00953,-0.188,-0.0251,0.00379,-0.0229,-0.143,0.0456,0.0896,0.111,0.169,-0.11,0.0137,0.0447,0.175,0.521,0.598,0.605,0.616,0.526,0.567,0.556,0.521
C[C@H](NC(=O)Cc1cc(F)cc(F)c1)C(=O)N[C@H](C(=O)OC(C)(C)C)c1ccccc1,-0.0234,-0.0325,-0.047,-0.000319,-0.0711,-0.073,-0.0673,-0.0373,-0.112,-0.175,-0.192,-0.264,-0.299,-0.293,-0.297,-0.351,-0.0297,0.0223,0.0667,0.147,-0.025,0.0181,0.0285,0.158,0.498,0.535,0.549,0.545,0.341,0.426,0.437,0.445
Cc1ccc(F)c(NC(=O)Nc2ccc(-c3cccc4[nH]nc(N)c34)cc2)c1 [Linifanib (ABT-869)],0.0297,0.0175,-0.00657,0.043,0.133,0.146,0.103,0.0811,-0.11,-0.109,-0.157,-0.289,0.0372,0.000859,-0.0495,-0.102,0.0166,0.0206,0.0473,0.197,0.0768,0.108,0.147,0.253,0.454,0.546,0.574,0.585,0.515,0.54,0.546,0.517
COc1cc2c(N3CCN(C(=O)Nc4ccc(OC(C)C)cc4)CC3)ncnc2cc1OCCCN1CCCCC1 [Tandutinib (MLN518)],-0.0695,-0.0613,-0.013,0.108,-0.0914,-0.0805,-0.0691,-0.0707,-0.157,-0.175,-0.185,-0.222,-0.102,-0.12,-0.163,-0.231,-0.106,-0.0661,-0.0234,0.112,-0.163,-0.112,-0.0614,0.0615,0.419,0.516,0.54,0.542,0.365,0.403,0.407,0.387
O=C(Nc1ccccc1-c1cn2c(CN3CCNCC3)csc2n1)c1cnc2ccccc2n1,0.102,0.0775,-0.0151,-0.0612,0.0868,0.0879,0.00704,-0.1,0.0628,0.0902,0.0591,-0.163,-0.0368,-0.02,-0.0409,-0.193,0.0225,0.0594,0.101,0.14,0.141,0.171,0.103,0.146,0.404,0.522,0.563,0.562,0.418,0.513,0.516,0.514
CNNCc1ccc(C(=O)NC(C)C)cc1 [Procarbazine hydrochloride (Matulane)],0.123,0.0702,-0.0853,-0.113,0.0616,0.0673,0.00725,-0.144,0.0732,0.0412,0.0155,-0.0516,-0.184,-0.167,-0.142,-0.189,0.0466,0.103,0.15,0.195,0.0453,0.108,0.126,0.177,0.542,0.584,0.596,0.607,0.494,0.553,0.563,0.554
O=c1c(O)c(-c2ccc(O)c(O)c2)oc2cc(O)cc(O)c12 [Quercetin (Sophoretin)],0.129,0.074,-0.0824,-0.0972,0.0543,0.0523,0.0143,-0.101,-0.0527,-0.036,-0.117,-0.426,-0.494,-0.296,-0.357,-0.683,0.0451,0.0897,0.166,0.21,0.0503,0.0821,0.135,0.211,0.546,0.61,0.613,0.619,0.346,0.469,0.48,0.508
Cc1ccc(-c2csc3ncnc(SCCC(=O)O)c23)cc1,0.0174,-0.014,-0.0343,-0.0333,-0.00216,-0.0356,-0.0409,0.0278,-0.135,-0.215,-0.266,-0.425,-0.333,-0.33,-0.376,-0.529,-0.0558,-0.00644,0.0127,0.0699,-0.0374,0.018,0.0424,0.16,0.458,0.495,0.522,0.525,0.365,0.436,0.45,0.472
Cc1ccc(S(=O)(=O)C=CC#N)cc1,0.107,0.0923,-0.0275,-0.041,-0.00518,0.09,0.058,-0.0332,0.0697,-0.00988,-0.0606,-0.287,0.12,0.0423,0.00106,-0.129,0.00206,0.0303,0.0547,0.0948,0.00618,0.193,0.194,0.225,0.414,0.5,0.522,0.534,0.401,0.472,0.47,0.452
CC1(C)CCC(c2ccc(Cl)cc2)=C(CN2CCN(c3ccc(C(=O)NS(=O)(=O)c4ccc(N[C@H](CCN5CCOCC5)CSc5ccccc5)c(S(=O)(=O)C(F)(F)F)c4)cc3)CC2)C1 [ABT-263 (Navitoclax)],-0.00418,-0.0018,-0.0135,0.024,0.0839,0.635,0.85,0.894,0.116,0.0668,0.0479,-0.0157,0.977,0.976,0.975,0.974,-0.0296,-0.00166,0.0241,0.15,0.115,0.591,0.816,0.904,–,–,–,–,–,–,–,–
O=C(/C=C/c1cccnc1)NCCCCC1CCN(C(=O)c2ccccc2)CC1,0.935,0.894,0.825,0.783,0.982,0.985,0.984,0.985,0.983,0.983,0.982,0.979,0.981,0.982,0.982,0.98,0.909,0.859,0.812,0.758,0.984,0.985,0.986,0.988,–,–,–,–,–,–,–,–
CCOc1cc2ncc(C#N)c(Nc3ccc(OCc4ccccn4)c(Cl)c3)c2cc1NC(=O)/C=C/CN(C)C [Neratinib (HKI-272)],-0.0556,-0.0442,-0.0146,0.0157,-0.0267,-0.00012,-0.0352,-0.0269,-0.145,-0.144,-0.165,-0.233,-0.0145,-0.0628,-0.098,-0.14,-0.0172,-0.00319,0.0327,0.194,-0.0673,0.003,0.00224,0.0815,–,–,–,–,–,–,–,–

# From the supplement of paper PMC6897291
